Source: ChEMBL document CHEMBL3988442, “University of Dundee, Small-Polar-MMV Screening Library” (2021)
In all, about 69,000 compounds went through this assay and about 1,000 (1.4%) showed an effect of 50% or more. This is one part of a sample in which strong results are shown more often than they occur.

Tested on: Leishmania donovani
Assay: Leishmania intramacrophage assay
Assay type: functional, organism-based
Set-up: scale not given: in the data most compounds retested in dose-response had high values

| Compound | Percent Effect (30.3 µM, […]) [%] | Percent Effect (30 µM, 30.03 µM) [%] |
| --- | --- | --- |
| C[C@H](NC(=O)c1cnc(-c2ccccc2)nc1O)C(N)=O | 12.89 |  |
| Cc1nc(N)cc(N2CCCC(COc3cccc(F)c3)C2)n1 (configuration not stated) | 87.26 |  |
| O=C(c1ccc(-c2ccccc2)[nH]c1=O)N1CCN(C2CC2)CC1 | 25.14 |  |
| O=C(CCn1ccc2cc(Br)ccc21)NC[C@@H]1CCCN2CCCC[C@H]12 | 94.12 |  |
| Cc1nc(-c2cccc(N3CCC(N[C@@H]4CCOC4)CC3)c2)cs1 | -5.486 |  |
| COc1ccc(C[C@H]2CN(C(=O)c3cc(C)no3)CC[C@H]2OC)cc1 | 7.467 |  |
| COc1ccc(C(CNS(=O)(=O)c2cn(C)nc2C)N2CCCC2)cc1.Cl (configuration not stated) | 23.75 |  |
| CNc1cncc(C2CCCN2C(=O)CCn2ccnc2)n1 (configuration not stated) | 1.152 |  |
| COCCN1CCCCC12CC(=O)N(c1ccccc1OC)C2.O=C(O)C(F)(F)F (configuration not stated) | 20.15 |  |
| CC(C)COc1cccc(-c2nc3c([nH]2)CCNC3)c1 | 95.75 |  |
| CCn1ccnc1CN(C)c1nc(-c2ccc(Cl)cc2)nc2c1CNC2 | 20.89 |  |
| Cc1nnc([C@@]23CCO[C@@H]2CCN(S(C)(=O)=O)C3)o1 | -7.004 |  |
| COc1ccccc1N1CC(NC(=O)Cn2cc(C(C)C)nn2)CC1=O (configuration not stated) | -4.218 |  |
| Cc1cc(NCc2ccc(S(N)(=O)=O)cc2)nc(C)n1 | 22.51 |  |
| Cc1cc(C(=O)N2C[C@@H](C(=O)O)[C@H](c3ccccc3C)C2)c(C)o1 |  | -7.821 |
| CN(C)CC1(O)CCCN(c2nc(-c3ccccc3)no2)CC1 (configuration not stated) | 31.64 |  |
| CCC(Nc1nc(C)nc2onc(C)c12)c1nc(C)c(C)s1 (configuration not stated) | 15.33 |  |
| Cc1ccc(S(=O)(=O)N2CCN(CCCO)CC2)s1 | 55.51 |  |
| CS(=O)(=O)N1CCC2(CC1)CC(NCc1ccco1)c1ccccc12.O=C(O)C(F)(F)F (configuration not stated) | 16.74 |  |
| CN1CCN(c2nsc(-c3cccnc3)c2C#N)CC1 | 11.24 |  |
| Cc1ccc2c(n1)N(CCN(C)C)CCN(C(=O)c1cccs1)C2.O=C(O)C(F)(F)F.O=C(O)C(F)(F)F | 50.31 |  |
| COc1cccc(Nc2nc(-c3ccncc3)nc3c2CNCC3)c1.Cl | 63.42 |  |
| CC(C)NC(=O)N1CCC(c2nnc3n2CCNC3)CC1 | -10 |  |
| O=C(O)C(F)(F)F.O=C(c1cocn1)N1C[C@H]2CCC[C@@]2(COc2ccccn2)C1 | 20.04 |  |
| CC(C)C(=O)N1CC[C@H]2N(C)CC[C@@]2(C(=O)Nc2cccnc2)CC1.O=C(O)C(F)(F)F.O=C(O)C(F)(F)F | 36.27 |  |

| Compound | Percent Effect (30.3 µM, […]) [%] | Percent Effect (30 µM, 30.03 µM) [%] |
| --- | --- | --- |
| Cc1nc(C)c(C)c(N2CCC(NCCOc3ccccc3)CC2)n1 | 58.55 |  |
| CC(C)OCCC(=O)NS(=O)(=O)N1CCOc2ccccc21 | -11.14 |  |
| COc1cccc(N2CCC(N3CCOC(C(F)(F)F)C3)CC2)c1 (configuration not stated) | 13.73 |  |
| CN1CCC(c2nnc3ccc(C(=O)N4CCCCC4)cn23)C1.O=C(O)C(F)(F)F (configuration not stated) | 20.31 |  |
| Cc1noc(C)c1CN(C)C(=O)c1nc(N2CCCC2)ncc1Cl | -8.961 |  |
| NCCc1n[nH]c(=O)n1-c1cccc(Cl)c1Cl | 4.495 |  |
| CN(Cc1ccsc1)C(=O)c1nc(N2CCCCC2)ncc1Cl | 60.89 |  |
| CO[C@H]1[C@@H]2CC[C@H]1CN(c1nc(C)nc3sccc13)C2 | 56.76 |  |
| CCN(C)Cc1nc(-c2ccccc2NS(C)(=O)=O)oc1C | 2.546 |  |
| CCn1nccc1CN(C)C(=O)Cn1nc(C)cc1C | 19.68 |  |
| Cc1cc(N2CCC(N(C)C(=O)c3ccc(C#N)cc3)CC2)nc(C)n1 | 14.71 |  |
| c1ccc(OCCCNCc2cccs2)nc1 | 58.66 |  |
| CN1CC[C@@H]2[C@@H](CO[C@H]2CNC(=O)c2nccn2C)C1.O=C(O)C(F)(F)F | 58.2 |  |
| O=C1CC(c2cccnc2)c2c(c(C(=O)O)cn2-c2ccccc2)N1 (configuration not stated) |  | -20.51 |
| CS(=O)(=O)N1CCO[C@@H]2CN(C(=O)C3CCOC3)CC[C@@H]2C1 (some centres not stated) | 29.21 |  |
| Cc1nc(CN2CCc3ncnc(-c4ccsc4)c3CC2)cs1.O=C(O)C(F)(F)F | 54.86 |  |
| Cc1noc(C)c1CN1C(=O)[C@H]2CC[C@@H]1CN(Cc1ccc(Cl)cc1)C2 | 25.74 |  |
| CC(C1CC1)N(C(=O)CNc1ccc(C#N)cc1)C1CC1 (configuration not stated) | 26.89 |  |
| Cc1nc(COC(=O)c2cccnc2C)no1 | 42.97 |  |
| Cc1cc(N2CCCC(O)(CN(C)C)CC2)nc(-c2ccccc2)n1 (configuration not stated) | 63.47 |  |
| O=C(NC1CC1)C1CCc2nnc(-c3cccc(C(F)(F)F)c3)n21 (configuration not stated) | 10.31 |  |
| COc1ccc(CC(=O)N2CCC[C@@H](N)[C@@H]2c2ccccc2F)cc1.Cl | 50.59 |  |
| CCNC(=O)[C@@H]1C[C@H](N)CN1c1cc(C(F)(F)F)nc(N2CCCC2)n1 | 23.81 |  |
| CCCC(C#N)NC(=O)Cc1csc(CC)n1 (configuration not stated) | 15.43 |  |
| Nc1nnc(CCCNC(=O)c2ccc(C3CCCNC3)cc2)s1 (configuration not stated) | 51.22 |  |

| Compound | Percent Effect (30.3 µM, […]) [%] | Percent Effect (30 µM, 30.03 µM) [%] |
| --- | --- | --- |
| O=S(=O)(NCCc1c[nH]c2ccc(F)cc12)C1CCOCC1 | 23.05 |  |
| Cc1cc(OCCC(=O)NCc2ccc(F)cc2)nnc1C | -17.71 |  |
| O=C(O)C(F)(F)F.O=C(c1cccc(Cl)c1)N1CC[C@H]2[C@H]1CCN2CC1CC1 | 23.02 |  |
| Cc1ccccc1OCC1CCCN(C(=O)CN(C)C2CCNCC2)C1 (configuration not stated) | 83.48 |  |
| Cn1cc(CN2CCC[C@]3(C[C@H](Oc4ncccc4F)CO3)C2)cn1.O=C(O)C(F)(F)F.O=C(O)C(F)(F)F | 42.35 |  |
| O=C1CC(c2cccnc2)c2c(c(C(=O)O)cn2-c2cccc(F)c2)N1 (configuration not stated) | 52.29 |  |
| CCn1ccnc1CN(C)c1cc(C2CCCNC2)nc(C)n1 (configuration not stated) | -6.202 |  |
| Cc1sc2c(C3CCCNC3)nc(Nc3cccc(F)c3)n2c1C.Cl (configuration not stated) | 8.436 |  |
| COCCCN1CC2(CCCCN2C(C)=O)CC1=O (configuration not stated) | 13.42 |  |
| O=C(O)C(F)(F)F.O=C(c1cccc(Cl)c1)N1CC[C@H]2[C@H]1CCN2CC1CCOCC1 |  | 39.19 |
| Cc1cc(=O)[nH]c(-n2nc(C)c(CCC(=O)NCC(C)C)c2C)n1 | 15.57 |  |
| Cc1nc(C2CCN(C(=O)c3cc(C4CC4)[nH]n3)CC2)no1 | 23.74 |  |
| CCCN(CC)C(=O)c1cc(Cn2c(C)nc3ccccc32)[nH]n1 | 56.73 |  |
| O=C(O)C(F)(F)F.O=C([C@H]1COC[C@H]2CN(CC3CCCC3)C[C@H]21)N1CCOCC1 | 14.74 |  |
| CC(C)CN1CCC2(CCN(Cc3nccs3)CC2)C1=O.O=C(O)C(F)(F)F | 12.73 |  |
| CCO[C@@H]1CO[C@@]2(CCN(Cc3ccc4c(c3)OCO4)C2)C1.O=C(O)C(F)(F)F | 22.42 |  |
| Cc1cc(N2CCC(N(C)C(=O)c3ccccc3)CC2)nc(C)n1 |  | 62.61 |
| COCc1noc(CCNc2ncnc3c2CCNCC3)n1 | 2.148 |  |
| Cc1cc(C(=O)N2C[C@@H]3[C@@H](CN(C)CCc4ccccn4)[C@@H]3C2)c(C)o1 | -26.53 |  |
| c1cncc(-c2noc(CCNc3ncnc4c3CCNCC4)n2)c1 | 24.85 |  |
| COC1COC2(CCN(C(=O)c3cocn3)CC2)C1 (configuration not stated) | -1.503 |  |
| CCCN(CCOC)C(=O)c1cc(Cn2c(C)nc3ccccc32)[nH]n1 | 37.64 |  |
| Cc1cccc(CN2CCc3ncnc(N4CCOCC4)c3CC2)n1.O=C(O)C(F)(F)F |  | -4.013 |
| O=C(CSc1ccncc1)NC1CC(=O)N(CCc2ccccc2)C1 (configuration not stated) | 1.719 |  |
| O=C(c1cccnc1)N1CCC2(CNS(=O)(=O)c3cnccc3O2)C1 (configuration not stated) | 9.418 |  |

| Compound | Percent Effect (30.3 µM, […]) [%] | Percent Effect (30 µM, 30.03 µM) [%] |
| --- | --- | --- |
| CN(C)c1cc(CNC(=O)c2ccc(F)cc2F)ccn1 |  | 42.64 |
| CNC(=O)N1CC[C@@H]2CN(Cc3cccc(OC)c3)S(=O)(=O)[C@@H]2CC1 | 61.69 |  |
| CCC(=O)c1ccc(Br)cc1NN1c2cc(Br)ccc2C(=O)C1(C)OC (configuration not stated) | 24.9 |  |
| Cc1nn(C)c(C)c1CN1CCCC1c1nccc(CN(C)C)n1 (configuration not stated) | 3.97 |  |
| O=C(Cn1ccc2ccc(Br)cc21)NC[C@@H]1CCCN2CCCC[C@H]12 |  | -30.69 |
| Cc1[nH]c2ccc(Cl)cc2c1CCNc1ncnc2c1CCNC2 | 54.3 |  |
| CCc1nn(C)c(Cl)c1CN1C[C@@H](NC(=O)N(C)C)[C@H](C(C)C)C1 | 11.23 |  |
| Cc1cc(C)n(CC2CCCCN2CC(=O)N(C)Cc2ccco2)n1 (configuration not stated) | -27.36 |  |
| O=C(CCc1ccco1)NS(=O)(=O)N1CCOc2ccccc21 | 39.68 |  |
| O=C(C1CCCO1)N1CCC2(CC1)COCCN(Cc1ccncc1)C2.O=C(O)C(F)(F)F.O=C(O)C(F)(F)F (configuration not stated) | 14.9 |  |
| CN1CCOC(CNCC(=O)NCCC2=CCCCC2)C1 (configuration not stated) | 0.5751 |  |
| Cc1nc(CN2CCCC(NCCOc3ccccc3)C2)no1 (configuration not stated) |  | 33.1 |
| NCC(CO)Cc1ccc(C(F)(F)F)cc1 (configuration not stated) | 17.17 |  |
| c1cncc(-c2noc(CNc3ncnc4c3CCNCC4)n2)c1 | 35.11 |  |
| NC(=O)C1CCN(S(=O)(=O)c2cnn(-c3ccccc3)c2)CC1 | 68.11 |  |
| CCCc1cc(NCCCC2CCOC2)n2nccc2n1 (configuration not stated) | 32.07 |  |
| FC1(F)CCN(Cc2cccnc2)CC12CCN(c1ccccn1)C2.O=C(O)C(F)(F)F.O=C(O)C(F)(F)F.O=C(O)C(F)(F)F (configuration not stated) |  | 38.27 |
| Cc1nn(C)c(N2CCOCC2)c1CNC1CCS(=O)(=O)C1 (configuration not stated) | 15.34 |  |
| COCCN1CCC(Nc2ccc(C#N)cc2F)CC1 | 26.49 |  |
| CN(C)C(=O)CC1CC2(CCN(CC3CC3)CC2)Oc2ccccc21.O=C(O)C(F)(F)F (configuration not stated) | 9.368 |  |
| CN(C(=O)c1ccc(OCC(F)F)nc1)c1ccc2c(c1)CCO2 | 3.527 |  |
| COc1ccccc1N1CC(NC(=O)c2cc(C(C)C)nn2C)CC1=O (configuration not stated) | 57.19 |  |
